Source: PubChem BioAssay (National Center for Advancing Translational Sciences (NCATS))
PLK1 PBD block – blocks phosphopeptide binding to human PLK1 polo-box domain; Potency, µM, for the others: max response, negative = inhibition, usual class: inhibitors; P53350; Plk1 PBD binding of FITC phosphopeptide, fluorescence polarization; 360,000 tested, 2.8% active; note: series mostly up to about 57 µM; nearly all actives have a fitted effect of over 65% in size
Target sequence (P53350 whole entry, looked up, the tested form may be a part): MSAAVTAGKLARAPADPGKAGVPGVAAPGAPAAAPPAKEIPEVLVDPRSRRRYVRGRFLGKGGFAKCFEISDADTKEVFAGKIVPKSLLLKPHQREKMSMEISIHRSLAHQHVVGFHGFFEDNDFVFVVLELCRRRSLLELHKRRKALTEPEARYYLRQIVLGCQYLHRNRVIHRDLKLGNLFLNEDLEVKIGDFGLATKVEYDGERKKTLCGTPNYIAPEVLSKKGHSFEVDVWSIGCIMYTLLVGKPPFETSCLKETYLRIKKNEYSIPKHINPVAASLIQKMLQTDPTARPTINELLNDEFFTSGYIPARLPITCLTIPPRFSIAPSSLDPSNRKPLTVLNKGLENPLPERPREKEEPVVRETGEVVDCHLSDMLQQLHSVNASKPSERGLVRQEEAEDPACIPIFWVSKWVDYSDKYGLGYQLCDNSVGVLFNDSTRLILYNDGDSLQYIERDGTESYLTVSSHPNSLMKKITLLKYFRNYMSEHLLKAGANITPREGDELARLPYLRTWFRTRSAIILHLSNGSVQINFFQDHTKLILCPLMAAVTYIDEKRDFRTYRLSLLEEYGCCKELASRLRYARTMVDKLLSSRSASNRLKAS
VDR inhibitor – vitamin D3 receptor (human) inhibition; VDR-SRC2-3 peptide fluorescence polarization, 2 h; Potency, µM, for inactives: max response, negative = inhibition, usual class: inhibitors; AID 504847; P11473; 400,000 tested, 0.93% active
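Two reagent solutions held at 4 deg C in the dark were dispensed, compounds pinned at 23 nl, and the mixture incubated 2 h at room temperature. Read-out: fluorescence polarization of VDR–SRC2-3 peptide binding.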
rTrxR1 inhibitor – inhibitors of rat thioredoxin reductase 1; O89049; recombinant rTrxR1, NADPH fluorescence consumption, selenite substrate; Potency, µM (doses to about 114 µM), inactives show at the highest dose activity change, negative = inhibition, actives largely listed as inhibitors; 390,000 tested, 1% active; AID 588453; note: nearly all actives have a fitted effect of over 65% in size
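Rat TrxR1 (90 nM in the dispensed reagent) was pre-reduced with 400 uM NADPH for 5 min at room temperature, then incubated with compound for 15 min. After 400 uM selenite was added, NADPH fluorescence (Ex 340/Em 450 nm) was followed for 8 min.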
Sfp PPTase inh – blocks B. subtilis Sfp PPTase activity; 310,000 tested, 3.5% active; Potency, µM, for the others: largest response in the series, negative = inhibition, actives largely listed as inhibitors; Biochemical Sfp PPTase activity, qHTS; AID 1490; Q9F4F7;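 note: the enzyme is Sfp with the accession as filed and its product quenches rhodamine fluorescence; 0% = enzyme reaction without inhibitor and -100% = no enzyme wells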
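Fluorescence-quenching assay: 15 nM Sfp-PPTase preincubated 15 min at room temperature with compound, then 5 uM rhodamine-CoA and 12.5 uM BHQ-2-labelled YbbR peptide added. Fluorescence (ex 525/em 598 nm) read at start and after 30 min; difference gives rate.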
TrxR1 substrate – rat thioredoxin reductase 1 substrate activity | O89049 | 390,000 tested, 0.01% active | Potency, µM (series often up to 114 µM), inactives show top-dose activity change, negative = substrate turnover | purified TrxR1 substrate turnover, NADPH consumption readout; note: nearly all actives have a fitted effect of over 50% in size
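Rat TrxR1, dispensed at 90 nM, was prereduced with 400 uM NADPH (final) for 5 min at ~22 deg C, then incubated with compound 15 min before 400 uM selenite. A first-read NADPH fluorescence drop versus no-compound background flagged substrates.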
IDH1 R132H inh – blocks human mutant IDH1 R132H enzyme; O75874; IDH1-R132H enzyme, NADPH consumption, diaphorase/resazurin fluorescence; Potency, µM (top dose mostly 76.6 µM), for the others: at the top dose activity change, negative = inhibition, hits mostly inhibitors; 390,000 tested, 0.093% active; note: nearly all actives have a fitted effect of over 65% in size
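IDH1-R132H (0.5 ug/mL) preincubated 30 min with compound, then NADPH (0.016 mM) and alpha-KG (2 mM) added; 80 min at RT, pH 7.5. Remaining NADPH coupled via diaphorase/resazurin to fluorescence (540/590 nm); concentration-response curves normalized to no-enzyme control.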
Active calls of the source: *; ? = inconclusive; / = not tested or not shown; ! = not confirmed by another sample; [ ] = another dose, or the depositor's remark. A selection: hits, their analogues and other compounds. The true share with any hit is near 5.2%. Calls come from the whole dose curve; as a rule, active = well fitted curve in the direction sought with a large enough effect; inconclusive = small, poorly fitted or top-dose-only effect, or another doubt; inactive = no such curve, though single readings can be large; an effect the other way counts as inactive or inconclusive. Unless noted, % is set by controls: 0 for no effect and ±100 for the full control effect; potency is the fitted concentration of half-maximal effect.

SMILES	PLK1 PBD block	VDR inhibitor	rTrxR1 inhibitor	Sfp PPTase inh	TrxR1 substrate	IDH1 R132H inh
CC(=O)N(O)C/C=C/c1cccc(Oc2ccccc2)c1	/	-2%	/	-2%	/	/
COc1ccc2[nH]c(=O)c(CN(C3CCCCC3)C(c3nnnn3Cc3ccco3)C(C)C)cc2c1 (stereo not drawn)	?	?	?	3.2µM*	12%	-23%
CC(=O)n1c2ccccc2c2nc(NC(C)C)sc21	27µM*	?	1%	?	0%	-1%
CC(C)(C)CC(=O)Nc1ccc(S(=O)(=O)NC2=NCCCCC2)cc1	1%	-18%	0%[57.1 µM]	/	7%[57.1 µM]	3%
COc1ccc2[nH]c3c(=O)n(CCCCC(=O)NCCC(C)C)c(=S)[nH]c3c2c1	12µM*	-26%	19%	15%	-6%	7%
Cc1ccc(O)c(C(=O)c2cnn(-c3ccccc3)c2)c1	3.4µM*	?	16%[57.1 µM]	-16%	-7%	-2%
NC(=O)c1cc([N+](=O)[O-])ccc1NCc1ccc(N)cc1	3%	-17%	10%	/	-4%	0%
O=C(CSc1ccc(-c2ccc(F)cc2)nn1)NCc1ccco1	-6%	27%	-5%	13%	-4%	3%
COc1ccccc1NS(=O)(=O)c1cc(NC(=O)CNC(=O)c2ccccc2)ccc1C	-13%	4%	-21%	4%	-13%	2%
Cc1ccc(NC(=O)CN(C)C(=O)Cc2ccc(Cl)cc2Cl)cc1	-8%	24%	-4%	-6%	-9%	-13%
CCC1(c2ccc(Cl)cc2)NC(=S)N(c2ccc(C)c(C)c2)N1 (stereo not drawn)	-27%	?	-23%	-10%	1%	-7%
Cc1c(CCNC(=O)c2ccc(C(C)(C)C)cc2)sc2nc(-c3ccc(F)cc3)nn12	/	2%	14%[57.1 µM]	/	0%[57.1 µM]	6%
Cc1ccc(CNC(=O)CSc2nc3ccsc3c(=O)n2-c2ccc(Br)cc2)cc1	/	9%	11%[57.1 µM]	/	0%[57.1 µM]	-12%
CN(C)c1ccc(/C=C/c2ccnc3c(O)ccc(O)c23)cc1	/	/	18%	/	21%	/
CCCCCCCCCn1c2c(c(=N)c3c1CCC3)CCCC2	-18%	-5%	-18%	45µM*	-11%	0%
COc1cc2c(cc1OC)C(c1cc3ccc(C)cc3[nH]c1=O)N(C(=O)c1ccco1)CC2 (stereo not drawn)	-5%	-3%	?	-10%	0%	-7%
NC(=O)c1cc2ccc(O)cc2oc1=NCc1ccccc1	12µM*	-14%	64%	2%	387%	14%
CC(=O)c1ccccc1OC(=O)COc1ccc([N+](=O)[O-])cc1	21µM*	?	?	1%	-8%	-1%
COc1cc(C)nc(NCc2ccccc2)n1	-7%	-8%	0%[57.1 µM]	-3%	2%[57.1 µM]	-4%
CC(C)CN1CCC2(CC1)CCN(C(=O)c1ccco1)CC2	/	1%	/	25%	/	/
CC(=O)OCCn1c(=O)c2cc3c(=O)n(CCOC(C)=O)c(=O)c3cc2c1=O	12µM*	4%	2%[57.1 µM]	23%	0%	-1%
Nc1sc2c(c1C(=O)NC1CCS(=O)(=O)C1)CCC2 (stereo not drawn)	17µM*	-7%	25µM*	18µM*	9%[57.1 µM]	1%
O=C1NC(=S)SC1=C1CCCCCC1	?	?	?	35µM*	-16%	3%
CC(=O)c1cc(CN2CCN(CCC(C)C)C(CCO)C2)cs1 (stereo not drawn)	21µM*	?	?	7%	-9%	0%
Cc1ccc(S(=O)(=O)NCc2ccco2)cc1C(N)=O	27µM*	?	1%[57.1 µM]	11%	8%[57.1 µM]	-1%
SMILES	PLK1 PBD block	VDR inhibitor	rTrxR1 inhibitor	Sfp PPTase inh	TrxR1 substrate	IDH1 R132H inh
N#CC1=C(N)N(c2ccc(F)cc2)C2=C(C1c1ccc(O)cc1)S(=O)(=O)CC2 (stereo not drawn)	15µM*	4%	7.9µM*	-92%	9%[57.1 µM]	1%
COCCSc1nc2c(c(=O)[nH]c(=O)n2C)n1CCCc1ccccc1	21µM*	?	8%	?	-2%	14%
O=C(COC(=O)COc1ccc(Cl)cc1)NCc1ccc2c(c1)OCO2	1%	-11%	5%[2.29 µM]	/	0%[2.29 µM]	-4%
Cc1cc(C)cc(N2C(=O)c3nccnc3C2=O)c1	-12%	-19%	6%	9%	-2%	4%
COc1ccc(NC(=O)c2c(NCc3sccc3C)sc3c2CCCCC3)c(OC)c1	/	-21%	18µM*	/	-2%[57.1 µM]	-2%
Cc1cc(-c2nc3c4c5c(sc4[nH]c(=O)n3n2)CCC5)c(C)o1	?	-22%	-20%	28µM*	7%	2%
OC(C[n+]1cccc(Br)c1)c1ccccc1 (stereo not drawn)	/	/	5%	/	2%	/
COc1ncc(-c2c(-c3ccccc3OC)sc3ccccc23)cn1	2%	/	/	/	/	/
Cc1ccsc1/C=N/N1CCN(c2ccccc2)CC1	2%	9%	-22%	13%	-5%	6%
S=c1nccc(-c2cccs2)[nH]1	12µM*	?	-21%[57.1 µM]	?	-9%	23%
Cc1ccc2c(c1)c(=O)c1c3n2CCN(C(=O)CCl)C3CC1 (stereo not drawn)	?	?	14µM*	79µM*	14%[57.1 µM]	8%
Cc1ccc(CSc2nnc(SCC(=O)N/N=C/C=C/c3ccco3)s2)cc1	-11%	-17%	-44%	40µM*	14%[57.1 µM]	4%
CCOc1ccc(N(C(C)C(=O)N2CCCC2)S(C)(=O)=O)cc1 (stereo not drawn)	19µM*	?	7%[57.1 µM]	5%	-2%[57.1 µM]	3%
COc1ccc(NC(=O)Cn2c(=O)n(-c3cc(C)cc(C)c3)c(=O)c3oc4ccccc4c32)cc1OC	/	7%	12%	/	0%	-9%
N#Cc1c(SCC(=O)Nc2cccc(F)c2)sc2c(O)cc(=O)[nH]c12	?	-3%	13%[57.1 µM]	56µM*	-16%	0%
O=C1CSC(=S)N1/N=C/c1ccc2c(c1)OCCO2	?	-20%	79µM*	2%	4%	0%
CN(CCOc1ccccc1)CC(=O)Nc1ccc(Cl)c(S(=O)(=O)N(C)C)c1	-4%	5%	15%[57.1 µM]	56µM*	3%[57.1 µM]	3%
CCC(=O)NC1CCc2cccc(OC)c2C1 (stereo not drawn)	/	-4%	/	11%	/	/
O=C(OCc1ccc([N+](=O)[O-])cc1Cl)c1cnccn1	-5%	3%	22µM*	3%	5%	-9%
COc1cccc(CNC(=O)Cn2nc3c(cc2=O)CCCC3)c1OC	/	9%	5%[57.1 µM]	/	-7%[57.1 µM]	-16%
O=C(O)CCC(=O)Nc1ccc(SSc2ccc(NC(=O)CCC(=O)O)cc2)cc1	0.95µM*	?	152%[57.1 µM]	18µM*	-9%[57.1 µM]	7%
Cc1nc2ccccc2c(=O)n1/N=C/c1ccc(O)c(O)c1O	11µM*	-5%	-14%[57.1 µM]	7.1µM*	-12%	-5%
